The text below walks through data of PubChem BioAssay (Tox21).

Each structure is given as a SMILES string. Results filed as inconclusive are left out. Calls of active or inactive are those of the source. Calls come from the whole dose curve; as a rule, active = well fitted inhibition curve with a large enough effect in the repeat runs; inconclusive = weak or mixed curves; inactive = no such curve, though single readings can be large or run the other way.
% is set by controls: 0 for no effect and ±100 for the full control effect; potency is the fitted concentration of half-maximal effect.

Sequence of Cytochrome P450 2C9 (Homo sapiens) (P11712 whole entry, looked up): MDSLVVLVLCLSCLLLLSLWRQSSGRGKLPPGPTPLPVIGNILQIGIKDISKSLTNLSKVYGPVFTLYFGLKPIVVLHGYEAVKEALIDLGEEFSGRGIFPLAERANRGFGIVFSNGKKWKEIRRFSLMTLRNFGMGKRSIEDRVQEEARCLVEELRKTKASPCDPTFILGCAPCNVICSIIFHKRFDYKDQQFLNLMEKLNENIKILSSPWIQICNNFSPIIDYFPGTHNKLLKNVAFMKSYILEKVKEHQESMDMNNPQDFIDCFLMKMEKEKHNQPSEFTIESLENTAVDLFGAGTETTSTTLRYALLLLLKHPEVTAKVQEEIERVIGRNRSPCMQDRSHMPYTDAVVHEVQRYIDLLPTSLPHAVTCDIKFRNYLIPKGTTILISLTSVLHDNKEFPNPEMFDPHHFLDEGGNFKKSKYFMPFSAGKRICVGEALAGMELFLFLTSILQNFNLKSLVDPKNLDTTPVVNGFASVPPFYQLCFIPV

This test deals with Cytochrome P450 2C9 (Homo sapiens) (UniProt P11712). Nature of the test: Cytochrome P450 Family 2 Subfamily C Member 9 (CYP2C9) small molecule antagonists: luciferase reporter qHTS assay (AID 1671198). Note: nearly all actives have a fitted effect of over 50% in size. Particulars: P450-Glo CYP2C9 enzyme assay, luciferin luminescence; series mostly up to 53 µM; activity change, negative = inhibition: at the top concentration. From the text:
U.S. Tox21 Program National Center for Advancing Translational Sciences [NCATS] U.S. Environmental Protection Agency [EPA] National Institutes of Environmental Health Sciences [NIEHS] National Toxicology Program [NTP] U.S. Food and Drug Administration [FDA] Tox21 Assay Overview: Cytochrome P450 (CYP) enzymes are membrane-bound hemeproteins that play a key role in metabolism of drugs and xenobiotics. Evaluation of the effect of chemicals on CYP isozymes is useful to minimize the adverse drug reactions and toxicities in drug development process. Tox21 chemicals were tested for their effect on CYP enzyme activities by using P450-Glo (TM) screening systems (Promega Corporation, Madison, WI). These systems provide a luminescent method containing proluciferin substrates and are converted to luciferin products by CYP isozymes. The luciferin products formed are detected with a luciferin detection reagent, and the amount of light produced is proportional to CYP activity. P450-Glo (TM) CYP2C9 screening system (Catalog. No. V9790) was used to detect the compounds that interfere in CYP2C9 activity.
Tox21 Assay Protocol Summary: Two ul of enzyme-substrate mix was dispensed into medium binding white/solid 1536-well plates (Greiner Bio-One North America Inc., Monroe, NC) using a BioRaptr Flying Reagent Dispenser (FRD, Beckman Coulter, Brea, CA). […] The assay plates were incubated at room temperature for 10 min. Then 2 ul of NADPH regeneration solution was added to each well of the assay plates using an FRD and incubated at 37C for 1 h. The reaction was stopped by adding 4 ul of detection reagent using an FRD and after 20 min incubation at room temperature the luminescence signal was measured using a ViewLux plate reader (Perkin Elmer, Shelton, CT). Data were expressed as relative luminescence units.
A general note: A reporter such as luciferase makes a cellular process visible.
With `CCOc1ccccc1N`, the Potency is 31.5 µM (active).
Consider `COc1ccc(S(=O)(=O)Nc2nnc(CC(C)C)s2)cc1`, for which the Potency is 9.77 µM (active).
Same read-out and setting: to `Clc1cccc(-c2cc(Cl)cc(Cl)c2)c1` belongs 38.5 µM (active); to `COc1cc2c(cc1N)oc1ccccc12`, 6.46 µM (active).
Regarding `C[C@@H](N)C(=O)O`, the “activity change, negative = inhibition” value was 0.493% (inactive).
As for `CN1[C@@H]2CC[C@H]1CC(OC(=O)c1c[nH]c3ccccc13)C2` (stereo not given in full), the “activity change, negative = inhibition” value is -6.1% (inactive).
With `CCCCOc1cc(C(=O)NCCN(CC)CC)c2ccccc2n1`, the “activity change, negative = inhibition” value is -4.84% (inactive).
Same read-out and setting: with `Cc1cc(NS(=O)(=O)c2ccc(N)cc2)nc(C)n1` the figure was -2.89% (inactive); with `O=C(O)[C@@H]1CSCN1`, -7.91% (inactive); with `C=CCc1cc(OC)c(O)c(C(=O)NCCO)c1`, -4.65% (inactive).
Consider `C=CC(C)(O)CC/C=C(\C)CCC=C(C)C` (stereo not given), for which the Potency is 31.7 µM (active).
Consider `C[C@@H]1CN(c2c(F)c(F)c3c(=O)c(C(=O)O)cn(C4CC4)c3c2F)C[C@H](C)N1`, for which the “activity change, negative = inhibition” value was 4.5% [at 23.6 µM] (inactive).
`O=C(CCCl)NCc1ccccc1`: the “activity change, negative = inhibition” value was -8.37% (inactive).
On the same count and under the same terms, to `CCCNC(C)C(=O)Nc1c(C)csc1C(=O)OC` (stereo not given) belongs -6.44% (inactive).
As for `CN(CCCN1c2ccccc2CCc2ccccc21)CC(=O)c1ccc(Cl)cc1`, the Potency was 15.5 µM (active).
In the case of `C[C@]12C(=O)OC(=O)[C@H]1[C@H]1C=C[C@@H]2C1`, the “activity change, negative = inhibition” value was 7.03% [at 115 µM] (inactive).
With `CC(C)C1=CC2=CC[C@@H]3[C@](C)(CCC[C@@]3(C)C(=O)O)[C@H]2CC1`, the Potency was 28.3 µM (active).
On the same count and under the same terms, to `Cc1c(N)cccc1N` belongs 64.7 µM (active).
For `O=C(O)c1ccccc1Nc1cc(Cl)ccc1C(=O)O`, the “activity change, negative = inhibition” value is 10.1% [at 23.6 µM] (inactive).
Same read-out and setting: with `FC(F)(F)c1ccccc1` the figure was -0.199% [at 115 µM] (inactive); with `CC(C)CC(=O)OCc1ccccc1`, -0.478% [at 115 µM] (inactive).
Same read-out and setting: to `CCCCN1C[C@H](O)[C@@H](O)[C@H](O)[C@H]1CO` belongs 8.23% (inactive).
On the same count and under the same terms, with `CCN(O)CC` the figure was 3.31% [at 115 µM] (inactive); with `CCC/C=C/CO`, -0.0744% [at 115 µM] (inactive); with `CCN(CCCc1ccccc1)CCCc1ccccc1`, -12.4% (inactive).
For the compound `CCN1CC(CCN2CCOCC2)C(c2ccccc2)(c2ccccc2)C1=O` (stereo not given), the “activity change, negative = inhibition” value is -15.1% (inactive).
The same measure, in the same setting: to `O=c1[nH]cnc2c1ncn2[C@@H]1O[C@H](CO)[C@@H](O)[C@H]1O` belongs 3.09% (inactive); to `CC(=O)Oc1cc(C(C)C)c(OCCN(C)C)cc1C`, 6.38% (inactive); to `COc1ccccc1OCC(O)COC(N)=O` (stereo not given), 13.6% (inactive).
As for `Nc1ccc(Oc2ccc(N)c(N)c2)cc1`, the Potency was 6.33 µM (active).
On to `CC1(C)O[C@@H]2C[C@H]3[C@@H]4CCC5=CC(=O)CC[C@]5(C)[C@@]4(F)[C@@H](O)C[C@]3(C)[C@]2(C(=O)CCl)O1`, for which the Potency is 15.5 µM (active).
Regarding `COC(=O)/C=C(/C)N`, the “activity change, negative = inhibition” value was -11.1% (inactive).
Same read-out and setting: with `Cc1ccc(C=O)s1` the figure was -7.84% [at 115 µM] (inactive).
The same measure, in the same setting: with `Cc1onc(-c2ccccc2)c1C(=O)Cl` the figure was -6.54% (inactive).
On the same count and under the same terms, to `Cc1ccc([N+](=O)[O-])c(N)c1` belongs 44.1% [at 115 µM] (inactive); to `O=Cc1ccc(F)c(Br)c1`, -13.5% [at 115 µM] (inactive); to `O=[N+]([O-])c1nccn1CO[C@@H](CO)[C@H](O)CO`, 0.219% (inactive).
Regarding `O=c1[nH]c(=O)n([C@H]2C[C@H](O)[C@@H](CO)O2)cc1C(F)(F)F`, the “activity change, negative = inhibition” value is -3.15% (inactive).
`O=C(CC(=O)C(F)(F)F)c1ccccc1`: the Potency is 32.2 µM (active).
Take `CN1CCN(C2=Nc3cc(F)ccc3Cc3ccccc32)CC1`: the “activity change, negative = inhibition” value is 29.7% (inactive).
